# This is one part of the list. How many sequences the whole screen found active is unknown.
# Biological target: furin, P09958
# Assay: furin cleavage Z-score vs untreated control; higher = more cleavage, active = 3.5 or more, inactive = 1 or less, 8 variable residues between constant flanks
# Summary of the method: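 Purified furin digested bead-held 8-mer peptide–cDNA fusions at 1:10 enzyme:substrate in 0.01 ml of 50 mM HEPES pH 7.5 with CaCl2 and NaCl for 7.5, 15 or 30 min. The cleavage Z-score compares sequencing counts of released DNA with furin-free reactions on a log scale, with lowess adjustment and median absolute deviation scaling.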
# furin, P09958, sequence (P09958 whole entry): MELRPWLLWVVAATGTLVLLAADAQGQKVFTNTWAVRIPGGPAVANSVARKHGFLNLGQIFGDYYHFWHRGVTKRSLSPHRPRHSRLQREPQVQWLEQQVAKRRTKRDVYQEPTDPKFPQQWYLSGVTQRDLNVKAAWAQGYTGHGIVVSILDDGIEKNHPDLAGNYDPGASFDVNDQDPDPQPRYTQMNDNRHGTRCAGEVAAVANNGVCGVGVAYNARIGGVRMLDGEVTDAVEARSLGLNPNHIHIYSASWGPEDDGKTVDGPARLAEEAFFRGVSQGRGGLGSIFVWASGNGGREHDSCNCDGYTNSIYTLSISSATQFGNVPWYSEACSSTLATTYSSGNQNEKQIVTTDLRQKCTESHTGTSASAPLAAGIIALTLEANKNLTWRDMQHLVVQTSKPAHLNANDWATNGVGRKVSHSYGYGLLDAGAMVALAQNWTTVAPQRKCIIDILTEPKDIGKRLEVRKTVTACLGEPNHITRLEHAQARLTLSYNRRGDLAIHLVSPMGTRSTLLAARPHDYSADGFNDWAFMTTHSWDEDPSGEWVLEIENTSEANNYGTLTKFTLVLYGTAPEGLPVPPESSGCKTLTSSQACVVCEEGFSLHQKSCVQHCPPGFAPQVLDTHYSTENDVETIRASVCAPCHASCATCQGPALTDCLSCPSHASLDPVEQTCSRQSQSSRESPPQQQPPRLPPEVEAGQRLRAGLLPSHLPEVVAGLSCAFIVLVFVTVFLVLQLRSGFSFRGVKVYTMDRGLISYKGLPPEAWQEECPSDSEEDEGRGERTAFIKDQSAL
Sequence,furin cleavage Z-score (7.5 min),furin cleavage Z-score (15 min),furin cleavage Z-score (30 min)
CAQKLPINALAGNASASA [HC1380],0.17 (inactive),-0.107 (inactive),-0.819 (inactive)
CAGDFHYVTGAGNASASA [HC1209],-0.771 (inactive),-0.551 (inactive),-1.55 (inactive)
CATTPPSGSWAGNASASA [HC60],-1.04 (inactive),-0.299 (inactive),-0.554 (inactive)
CASYANGSGPAGNASASA [HC397],0.376 (inactive),-1.07 (inactive),0.0876 (inactive)
CADKEVVTSTAGNASASA [HC2294],-0.414 (inactive),-0.137 (inactive),-0.18 (inactive)
CAGENCGYRRAGNASASA [HC1506],-0.528 (inactive),-0.187 (inactive),-0.341 (inactive)
CAAEVRSKRRAGNASASA [FS-3],4.87 (active),4.38 (active),5.1 (active)
CAALKRSKRRAGNASASA [FS-1445],11.5 (active),10.6 (active),8.09 (active)
CAPLRRSKRRAGNASASA [FS-1148],9.4 (active),9.64 (active),8.71 (active)
CAIRSALKRPAGNASASA [FS-444],0.37 (inactive),-0.823 (inactive),-0.407 (inactive)
CAIRQVGDFHAGNASASA [HC1207],-0.371 (inactive),-0.615 (inactive),-1.78 (inactive)
CAIRSRVLREAGNASASA [FS-804],12.6 (active),10.5 (active),8.33 (active)
CAAERRSVIRAGNASASA [FS-1666],-0.389 (inactive),-2.19 (inactive),-0.341 (inactive)
CAALKRPVEQAGNASASA [FS-2858],-1.15 (inactive),-0.538 (inactive),-0.285 (inactive)
CAEVVPSTWVAGNASASA [HC140],-0.678 (inactive),-0.107 (inactive),0.5 (inactive)
CAESAGVQEDAGNASASA [HC1533],-0.496 (inactive),-1.46 (inactive),-0.975 (inactive)
CAQLFTFSPRAGNASASA [HC305],-0.105 (inactive),-0.574 (inactive),0.219 (inactive)
CASIFLLALLAGNASASA [HC248],-0.433 (inactive),-0.299 (inactive),-0.909 (inactive)
CAGNWFGCTWAGNASASA [HC434],2,1.1,-0.112 (inactive)
CARAHRSVLAAGNASASA [FS-1943],-0.832 (inactive),-0.15 (inactive),2.24
CAAVTHINSVAGNASASA [HC1428],-1.27 (inactive),-0.864 (inactive),-0.253 (inactive)
CASRKRSFFRAGNASASA [FS-3137],-0.305 (inactive),2.22,0.35 (inactive)
CATCSRHKRRAGNASASA [FS-96],4.62 (active),7.75 (active),7.17 (active)
CANRKRSKRRAGNASASA [FS-1240],10.6 (active),10.8 (active),8.12 (active)
CANRKRNKKQAGNASASA [FS-1239],0.136 (inactive),0.864 (inactive),2.02
CAFRSRSKRRAGNASASA [FS-773],8.16 (active),8.31 (active),7.71 (active)
CAFRSRSLREAGNASASA [FS-774],5.16 (active),6.5 (active),6.69 (active)
CATRARSLRFAGNASASA [FS-1099],-0.222 (inactive),2.2,1.03

# From the supplement of paper PMC3545927
